Results filed as inconclusive are left out. Active and inactive are the calls of the source. Rule for the calls, unless noted: active = hit-call score of the fitted dose curve at least 0.9, where 1 is the maximum; inconclusive = response in the unintended direction; inactive = score below 0.9.
What was measured:
[1] = ATG_TCF_b_cat_CIS: Attagene CIS-FACTORIAL HepG2 Assay for human T-Cell-Factor with beta-catenin (TCF/b-cat) (AID 2282965; active = hit-call score of the fitted dose curve at least 0.9, where 1 is the maximum; inactive = score below 0.9); conditions: HepG2 TCF/beta-catenin cis-reporter transcription, actives raise or lower the signal
Procedure, shortened: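 Using capillary electrophoresis as the read-out, labelled reporter cDNA fragments from transiently transfected HepG2 were sized and quantified. Exposure lasted 24 hours; activity in either direction was referenced to DMSO.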

[2] = ATG_TAL_CIS: Attagene CIS-FACTORIAL HepG2 Assay for human TAL Basal Promoter (AID 2282966; active = hit-call score of the fitted dose curve at least 0.9, where 1 is the maximum; inactive = score below 0.9;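 note: background control endpoint measuring basal TAL promoter reporter mRNA not a specific factor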); conditions: HepG2 Attagene cis-factorial TAL promoter reporter; actives raise or lower the signal
Procedure, shortened: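 HepG2 cells were transiently transfected with promoter-driven multiplexed reporter units and dosed for 24 h. Reporter mRNA was measured by RT-PCR with capillary electrophoresis fluorescence; bidirectional fits used DMSO as baseline, serving as a background control.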

[3] = ATG_TGFb_CIS: Attagene CIS-FACTORIAL HepG2 Assay for human Transforming Growth Factor (TGF) (AID 2282967; active = hit-call score of the fitted dose curve at least 0.9, where 1 is the maximum; inactive = score below 0.9); conditions: HepG2 Attagene CIS TGFb reporter, mRNA transcription; actives raise or lower the signal
Procedure, shortened: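 HepG2 cells transiently transfected with cis-promoter-driven multiple reporter units measure endogenous TF activity; reporter mRNA quantified at 24 h by RT-PCR, FAM labeling, HpaI digestion and capillary electrophoresis. Bidirectional fit vs DMSO.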

[4] = target: Estrogen receptor (Homo sapiens) (UniProt P03372); experiment: ATG_ERa_TRANS: Attagene TRANS-FACTORIAL HepG2 Assay for human Estrogen Receptor alpha (ERa) (AID 2282970); conditions: HepG2 Attagene TRANS ERa GAL4 reporter, mRNA
Estrogen receptor (Homo sapiens), sequence (P03372 whole entry, looked up, the tested form may be a part): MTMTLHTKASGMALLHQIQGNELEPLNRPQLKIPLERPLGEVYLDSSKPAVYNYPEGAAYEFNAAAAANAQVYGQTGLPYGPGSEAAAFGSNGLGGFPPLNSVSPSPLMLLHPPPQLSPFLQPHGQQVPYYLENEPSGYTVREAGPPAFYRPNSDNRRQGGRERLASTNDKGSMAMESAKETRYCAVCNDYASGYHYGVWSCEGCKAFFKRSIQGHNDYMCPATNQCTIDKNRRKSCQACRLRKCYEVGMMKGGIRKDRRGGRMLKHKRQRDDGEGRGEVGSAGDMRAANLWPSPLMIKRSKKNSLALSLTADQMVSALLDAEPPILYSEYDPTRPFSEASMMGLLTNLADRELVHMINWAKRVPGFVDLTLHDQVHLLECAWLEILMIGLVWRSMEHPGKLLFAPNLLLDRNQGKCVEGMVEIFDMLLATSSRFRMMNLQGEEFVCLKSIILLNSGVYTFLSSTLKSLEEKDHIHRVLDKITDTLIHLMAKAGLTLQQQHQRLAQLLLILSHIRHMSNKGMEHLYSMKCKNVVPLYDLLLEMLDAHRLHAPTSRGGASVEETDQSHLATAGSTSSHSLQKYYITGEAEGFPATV
Procedure, shortened: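 HepG2 cells transiently transfected with multiplexed GAL4-UAS reporter units; ERa activity read via exogenous chimeric NR-Gal4 protein. After 24 hour compound exposure, reporter mRNA measured by RT-PCR with 6-FAM labelling and capillary electrophoresis; gain-of-signal fitted relative to DMSO.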

[5] = target: X-box-binding protein 1 (Homo sapiens) (UniProt P17861); experiment: ATG_Xbp1_CIS: Attagene CIS-FACTORIAL HepG2 Assay for human X-box Binding Protein 1 (XBP1) (AID 2282972; active = hit-call score of the fitted dose curve at least 0.9, where 1 is the maximum; inactive = score below 0.9); conditions: HepG2 XBP1 cis-element reporter, Attagene multiplex; actives raise or lower the signal
X-box-binding protein 1 (Homo sapiens), sequence (P17861 whole entry, looked up, the tested form may be a part): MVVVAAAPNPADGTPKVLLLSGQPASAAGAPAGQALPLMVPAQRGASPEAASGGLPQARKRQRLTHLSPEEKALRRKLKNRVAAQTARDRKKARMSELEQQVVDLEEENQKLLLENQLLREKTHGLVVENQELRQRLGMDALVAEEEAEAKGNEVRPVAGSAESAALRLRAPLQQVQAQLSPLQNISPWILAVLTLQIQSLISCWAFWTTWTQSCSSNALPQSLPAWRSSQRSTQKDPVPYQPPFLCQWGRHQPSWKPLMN
Procedure, shortened: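 Fluorescence-labelled cDNA fragments from reporter transcripts, separated by capillary electrophoresis, give the signal. Source: HepG2 cells transfected with promoter-driven reporter units, harvested 24 h post-dose. DMSO served as reference for bidirectional curve fitting.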

[6] = target: Bile acid receptor (Homo sapiens) (UniProt Q96RI1); experiment: ATG_FXR_TRANS: Attagene TRANS-FACTORIAL HepG2 Assay for Farnesoid X Receptor (FXR) (AID 2282979); conditions: HepG2 Attagene TRANS FXR-GAL4 reporter transcription;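 note: hits raise reporter mRNA above DMSO so AC50 marks FXR activation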
Bile acid receptor (Homo sapiens), sequence (Q96RI1 whole entry, looked up, the tested form may be a part): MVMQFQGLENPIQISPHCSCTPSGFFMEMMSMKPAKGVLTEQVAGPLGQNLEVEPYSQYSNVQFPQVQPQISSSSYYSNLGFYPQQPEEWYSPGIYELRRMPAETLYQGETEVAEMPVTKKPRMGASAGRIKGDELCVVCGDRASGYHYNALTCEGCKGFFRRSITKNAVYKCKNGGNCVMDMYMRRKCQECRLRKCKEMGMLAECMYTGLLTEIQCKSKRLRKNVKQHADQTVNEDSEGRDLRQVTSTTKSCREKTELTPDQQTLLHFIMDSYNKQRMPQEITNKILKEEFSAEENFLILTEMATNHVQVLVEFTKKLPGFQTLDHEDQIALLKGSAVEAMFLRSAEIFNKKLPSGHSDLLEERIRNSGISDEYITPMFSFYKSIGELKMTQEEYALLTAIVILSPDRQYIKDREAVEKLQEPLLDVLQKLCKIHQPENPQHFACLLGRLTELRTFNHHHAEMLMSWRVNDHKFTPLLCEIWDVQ
Procedure, shortened: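 HepG2 cells transiently transfected with reporter constructs in which a chimeric FXR-GAL4 protein drives a GAL4-UAS reporter; 24 h compound exposure. Reporter mRNA measured by RT-PCR, FAM labelling, HpaI digestion and capillary electrophoresis; gain-of-signal versus DMSO.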

[7] = ATG_M_06_TRANS: Attagene TRANS-FACTORIAL HepG2 Assay for M06 Transcription Factor (Internal Marker) (AID 2282983); conditions: HepG2 Attagene TRANS M06 internal marker reporter
Procedure, shortened: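 HepG2 cells transiently transfected with multiplexed GAL4-UAS reporter transcription units; after 24 h compound exposure, reporter mRNA measured by RT-PCR, FAM-labelled primer extension, HpaI digestion and capillary electrophoresis. Gain-of-signal fitted versus DMSO baseline; background control readout.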

[8] = target: Transcriptional activator Myb (Homo sapiens) (UniProt P10242); experiment: ATG_Myb_CIS: Attagene CIS-FACTORIAL HepG2 Assay for human Myeloblastosis (Myb) Proto-Oncogene Transcription Factor (AID 2282986; active = hit-call score of the fitted dose curve at least 0.9, where 1 is the maximum; inactive = score below 0.9); conditions: HepG2 Attagene CIS-FACTORIAL Myb reporter transcription; actives raise or lower the signal
Transcriptional activator Myb (Homo sapiens), sequence (P10242 whole entry, looked up): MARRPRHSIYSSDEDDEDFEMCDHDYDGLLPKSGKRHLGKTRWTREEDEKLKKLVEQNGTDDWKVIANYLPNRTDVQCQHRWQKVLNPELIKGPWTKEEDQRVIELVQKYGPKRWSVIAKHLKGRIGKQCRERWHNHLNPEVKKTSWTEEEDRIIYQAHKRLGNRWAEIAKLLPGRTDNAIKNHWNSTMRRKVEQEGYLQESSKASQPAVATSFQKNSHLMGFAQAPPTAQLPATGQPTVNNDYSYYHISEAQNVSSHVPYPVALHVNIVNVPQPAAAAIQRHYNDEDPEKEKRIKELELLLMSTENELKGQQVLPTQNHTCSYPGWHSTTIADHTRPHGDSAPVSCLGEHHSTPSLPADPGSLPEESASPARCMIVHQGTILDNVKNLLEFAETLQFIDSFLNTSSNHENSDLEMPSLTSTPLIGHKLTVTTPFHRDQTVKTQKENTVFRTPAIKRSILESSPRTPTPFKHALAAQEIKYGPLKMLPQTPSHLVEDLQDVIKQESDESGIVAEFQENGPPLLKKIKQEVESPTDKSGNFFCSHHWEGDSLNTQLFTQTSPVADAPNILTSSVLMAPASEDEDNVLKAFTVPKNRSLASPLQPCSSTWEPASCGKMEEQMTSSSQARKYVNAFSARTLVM
Procedure, shortened: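 Transiently transfected HepG2 cells, treated 24 h. Reporter mRNA quantified by RT-PCR/capillary electrophoresis; bidirectional fit relative to DMSO.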

[9] = target: Nuclear receptor subfamily 1 group I member 3 (Homo sapiens) (UniProt Q14994); experiment: ATG_CAR_TRANS: Attagene TRANS-FACTORIAL HepG2 Assay for human Constitutive Androstane Receptor (CAR) (AID 2282969); conditions: HepG2 Attagene TRANS-FACTORIAL CAR reporter;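 note: activators raise reporter mRNA above DMSO so AC50 marks induction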
Nuclear receptor subfamily 1 group I member 3 (Homo sapiens), sequence (Q14994 whole entry, looked up, the tested form may be a part): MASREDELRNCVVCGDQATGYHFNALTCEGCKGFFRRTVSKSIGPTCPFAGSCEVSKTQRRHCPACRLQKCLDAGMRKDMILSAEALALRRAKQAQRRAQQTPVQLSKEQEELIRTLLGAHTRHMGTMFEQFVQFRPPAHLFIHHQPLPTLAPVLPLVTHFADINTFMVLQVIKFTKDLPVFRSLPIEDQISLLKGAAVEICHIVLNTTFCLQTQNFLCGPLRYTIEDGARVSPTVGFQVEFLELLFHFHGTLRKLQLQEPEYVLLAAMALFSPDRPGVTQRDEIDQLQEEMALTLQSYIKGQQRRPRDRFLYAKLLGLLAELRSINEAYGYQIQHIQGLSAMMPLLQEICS
Procedure, shortened: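 HepG2 cells transiently transfected with multiplexed GAL4-UAS reporter units expressing chimeric NR-Gal4 proteins; compound exposure 24 h. Reporter mRNA measured by RT-PCR, 6-FAM labelling, HpaI digestion and capillary electrophoresis; gain-of-signal fitted against DMSO baseline.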

[10] = target: Steroid hormone receptor ERR1 (Homo sapiens) (UniProt P11474); experiment: ATG_ERRa_TRANS: Attagene TRANS-FACTORIAL HepG2 Assay for human Estrogen-Related Receptor alpha (ERRa) (AID 2282971); conditions: HepG2 Attagene TRANS reporter, ERRa transactivation
Steroid hormone receptor ERR1 (Homo sapiens), sequence (P11474 whole entry, looked up, the tested form may be a part): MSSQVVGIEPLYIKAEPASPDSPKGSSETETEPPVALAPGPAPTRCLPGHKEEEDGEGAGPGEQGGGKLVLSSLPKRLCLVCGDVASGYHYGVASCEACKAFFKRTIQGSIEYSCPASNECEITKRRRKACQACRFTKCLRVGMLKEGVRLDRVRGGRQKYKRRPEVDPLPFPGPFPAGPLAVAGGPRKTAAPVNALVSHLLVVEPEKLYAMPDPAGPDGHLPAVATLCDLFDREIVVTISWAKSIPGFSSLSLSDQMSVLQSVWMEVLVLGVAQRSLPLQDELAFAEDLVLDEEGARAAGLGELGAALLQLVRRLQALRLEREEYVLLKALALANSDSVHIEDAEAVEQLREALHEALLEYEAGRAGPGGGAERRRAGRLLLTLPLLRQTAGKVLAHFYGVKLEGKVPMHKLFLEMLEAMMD
Procedure, shortened: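 HepG2 cells transiently transfected with multiplexed GAL4-UAS reporter units reading chimeric ERRa-Gal4 activity; 24 h compound exposure. Reporter mRNA measured by RT-PCR, 6-FAM labelling, HpaI digest and capillary electrophoresis; gain of signal fitted versus DMSO baseline.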

[11] = ATG_M_19_TRANS: Attagene TRANS-FACTORIAL HepG2 Assay for M19 Transcription Factor (Internal Marker) (AID 2282974); conditions: HepG2 Attagene TRANS-FACTORIAL M19 internal marker reporter
Procedure, shortened: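 Reporter mRNA induction was measured in transfected HepG2 cells 24 h after dosing. Endpoint fitted upward relative to DMSO and serves as a background control within the multiplexed TRANS panel.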

[12] = ATG_GAL4_TRANS: Attagene TRANS-FACTORIAL HepG2 Assay for GAL4 (Internal Marker) (AID 2282976); conditions: HepG2 Attagene TRANS GAL4 internal marker reporter
Procedure, shortened: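 HepG2 cells transiently transfected with multiplexed GAL4-UAS reporter constructs were dosed for 24 h. Reporter mRNA was measured by RT-PCR, 6-FAM primer extension, HpaI digestion and capillary electrophoresis, and gain of signal was fitted relative to DMSO.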

[13] = target: Estrogen-related receptor gamma (Homo sapiens) (UniProt P62508); experiment: ATG_ERRg_TRANS: Attagene TRANS-FACTORIAL HepG2 Assay for human Estrogen-Related Receptor gamma (ERRg) (AID 2282977); conditions: HepG2 Attagene TRANS reporter, ERRg transactivation;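 note: hits increase reporter signal over DMSO so potencies reflect activators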
Procedure, shortened: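 HepG2 cells transiently transfected with multiplexed GAL4-UAS reporter units driven by chimeric NR-Gal4 proteins; 24 h exposure. Reporter mRNA quantified by RT-PCR, fluorescent labelling, HpaI digestion and capillary electrophoresis; gain of signal vs DMSO.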

[14] = target: Glucocorticoid receptor (Homo sapiens) (UniProt P04150); experiment: ATG_GR_TRANS: Attagene TRANS-FACTORIAL HepG2 Assay for human Glucocorticoid Receptor (GR) (AID 2282978); conditions: HepG2 Attagene TRANS GR reporter, mRNA transcription;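 note: activators score as hits since higher reporter transcript over DMSO is fitted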
Procedure, shortened: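 Reporter transcript levels, detected by fluorescence after RT-PCR and capillary electrophoresis, served as the endpoint. HepG2 cells bearing transfected GAL4-UAS reporters responsive to NR-GAL4 chimeras were incubated with compound 24 h; DMSO defined baseline.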

[15] = target: Oxysterols receptor LXR-alpha (Homo sapiens) (UniProt Q13133); experiment: ATG_LXRa_TRANS: Attagene TRANS-FACTORIAL HepG2 Assay for human Liver X Receptor alpha (LXRa) (AID 2282980); conditions: HepG2 Attagene TRANS reporter, LXRa transactivation
Oxysterols receptor LXR-alpha (Homo sapiens), sequence (Q13133 whole entry, looked up, the tested form may be a part): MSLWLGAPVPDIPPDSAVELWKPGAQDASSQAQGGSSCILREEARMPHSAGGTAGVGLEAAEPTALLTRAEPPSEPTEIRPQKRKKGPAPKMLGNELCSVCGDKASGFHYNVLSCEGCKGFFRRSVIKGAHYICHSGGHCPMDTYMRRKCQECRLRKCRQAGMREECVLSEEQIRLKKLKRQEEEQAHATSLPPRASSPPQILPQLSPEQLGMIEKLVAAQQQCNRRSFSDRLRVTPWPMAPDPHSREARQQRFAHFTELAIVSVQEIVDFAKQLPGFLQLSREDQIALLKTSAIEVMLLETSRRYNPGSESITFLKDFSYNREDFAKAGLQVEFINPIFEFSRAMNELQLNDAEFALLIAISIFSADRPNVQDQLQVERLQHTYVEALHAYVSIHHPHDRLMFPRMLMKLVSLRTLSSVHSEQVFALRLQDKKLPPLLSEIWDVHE
Procedure, shortened: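 HepG2 cells were transiently transfected with multiplexed reporter units driven by chimeric LXRa–GAL4 fusion proteins, then dosed for 24 h. Reporter mRNA was quantified by RT-PCR, fluorescent labelling and capillary electrophoresis; gain of signal fitted against DMSO baseline.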

[16] = target: Oxysterols receptor LXR-beta (Homo sapiens) (UniProt P55055); experiment: ATG_LXRb_TRANS: Attagene TRANS-FACTORIAL HepG2 Assay for human Liver X Receptor beta (LXRb) (AID 2282981); conditions: HepG2 Attagene TRANS GAL4-LXRb reporter, mRNA
Oxysterols receptor LXR-beta (Homo sapiens), sequence (P55055 whole entry, looked up, the tested form may be a part): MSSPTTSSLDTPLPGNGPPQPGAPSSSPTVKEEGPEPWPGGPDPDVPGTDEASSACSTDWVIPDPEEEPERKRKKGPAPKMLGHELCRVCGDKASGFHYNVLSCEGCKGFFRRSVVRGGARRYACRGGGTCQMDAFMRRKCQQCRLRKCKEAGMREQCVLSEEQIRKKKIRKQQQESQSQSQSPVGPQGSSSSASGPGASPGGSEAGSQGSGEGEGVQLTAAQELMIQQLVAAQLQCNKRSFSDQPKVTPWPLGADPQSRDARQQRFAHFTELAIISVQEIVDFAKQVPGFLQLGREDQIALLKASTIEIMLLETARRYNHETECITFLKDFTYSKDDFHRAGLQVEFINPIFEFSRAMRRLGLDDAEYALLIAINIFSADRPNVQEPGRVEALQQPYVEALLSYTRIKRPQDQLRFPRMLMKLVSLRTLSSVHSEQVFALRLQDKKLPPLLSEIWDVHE
Procedure, shortened: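 In this TRANS format, exogenous chimeric NR-Gal4 protein activity, not endogenous factors, drives reporter expression in transfected human HepG2 cells. Exposure lasted 24 h; reporter mRNA was read by fluorescent capillary electrophoresis.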

[17] = target: Hepatocyte nuclear factor 4-alpha (Homo sapiens) (UniProt P41235); experiment: ATG_HNF4a_TRANS: Attagene TRANS-FACTORIAL HepG2 Assay for human Hepatocyte Nuclear Factor 4 alpha (HNF4a) (AID 2282982); conditions: HepG2 HNF4a transactivation reporter, mRNA readout
Hepatocyte nuclear factor 4-alpha (Homo sapiens), sequence (P41235 whole entry, looked up, the tested form may be a part): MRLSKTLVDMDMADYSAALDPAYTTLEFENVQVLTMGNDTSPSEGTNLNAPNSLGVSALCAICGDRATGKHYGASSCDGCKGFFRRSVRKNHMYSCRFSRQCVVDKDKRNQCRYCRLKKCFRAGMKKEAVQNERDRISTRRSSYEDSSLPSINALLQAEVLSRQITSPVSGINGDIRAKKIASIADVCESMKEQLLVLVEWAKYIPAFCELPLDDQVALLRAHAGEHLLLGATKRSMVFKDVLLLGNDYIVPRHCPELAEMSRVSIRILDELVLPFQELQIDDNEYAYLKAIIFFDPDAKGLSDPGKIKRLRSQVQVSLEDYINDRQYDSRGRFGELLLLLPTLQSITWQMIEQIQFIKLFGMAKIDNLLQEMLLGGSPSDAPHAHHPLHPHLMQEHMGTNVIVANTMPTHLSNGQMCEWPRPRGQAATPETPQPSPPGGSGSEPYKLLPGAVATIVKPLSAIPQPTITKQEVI
Procedure, shortened: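 Cells used were human HepG2, transiently carrying GAL4-UAS reporter units read out against exogenous NR-GAL4 chimeras. Reporter transcript levels after 24 h dosing were quantified by fluorescent RT-PCR and capillary electrophoresis.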

[18] = ATG_M_32_TRANS: Attagene TRANS-FACTORIAL HepG2 Assay for M32 Transcription Factor (Internal Marker) (AID 2282984); conditions: HepG2 Attagene TRANS M32 internal marker reporter
Procedure, shortened: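 Human hepatoma HepG2, transient MRTU transfection, 24 h treatment. RNA → RT-PCR → fluorescent primer extension → HpaI digest (2 h, 37 C) → CE. Positive-direction fit vs DMSO.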

[19] = target: Nuclear receptor subfamily 4 group A member 2 (Homo sapiens) (UniProt P43354); experiment: ATG_NURR1_TRANS: Attagene TRANS-FACTORIAL HepG2 Assay for human Nuclear Receptor Related Protein 1 (NURR1) (AID 2282985); conditions: HepG2 Attagene TRANS reporter, mRNA readout
Nuclear receptor subfamily 4 group A member 2 (Homo sapiens), sequence (P43354 whole entry, looked up): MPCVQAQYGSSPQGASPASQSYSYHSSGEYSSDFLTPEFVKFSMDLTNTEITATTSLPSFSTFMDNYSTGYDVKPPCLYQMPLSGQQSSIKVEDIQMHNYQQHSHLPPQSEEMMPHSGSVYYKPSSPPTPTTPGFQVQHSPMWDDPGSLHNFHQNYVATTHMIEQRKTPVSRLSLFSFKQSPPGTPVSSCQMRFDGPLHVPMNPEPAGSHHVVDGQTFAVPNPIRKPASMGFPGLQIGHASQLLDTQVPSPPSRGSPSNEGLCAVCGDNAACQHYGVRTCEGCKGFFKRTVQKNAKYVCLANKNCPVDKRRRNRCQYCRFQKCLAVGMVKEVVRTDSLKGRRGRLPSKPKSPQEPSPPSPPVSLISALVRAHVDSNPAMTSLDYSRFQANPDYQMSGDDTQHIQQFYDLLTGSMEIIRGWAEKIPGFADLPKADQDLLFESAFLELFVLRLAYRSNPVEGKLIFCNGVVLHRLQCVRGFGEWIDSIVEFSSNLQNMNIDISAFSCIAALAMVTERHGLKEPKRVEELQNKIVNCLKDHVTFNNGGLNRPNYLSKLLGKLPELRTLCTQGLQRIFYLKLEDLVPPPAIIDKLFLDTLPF
Procedure, shortened: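 After 24 h chemical dosing, total RNA from transiently transfected HepG2 cells was reverse-transcribed and reporter cDNA PCR-amplified, FAM-labelled and analysed by capillary electrophoresis. Activity fitted in positive direction, DMSO as negative control.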

Measured: AC50

CC(C)(C)CC(C)(C)c1ccc(O)c(-n2nc3ccccc3n2)c1
inactive: [1] | [2] | [3] | [5] | [6] | [7] | [8]
active: [4] 26.8 µM

Cc1ccc(S(=O)(=O)O)c(C)c1
inactive: [1] | [2] | [3] | [9] | [4] | [10] | [5] | [11] | [12] | [13] | [14] | [15] | [16] | [17] | [18] | [19] | [8]

CCCOc1sc(C(=O)N2CCC(c3cc(CN)ccc3F)CC2)c(C)c1Br
active: [15] 1.34 µM | [16] 1.46 µM
inactive: [1] | [2] | [3] | [4] | [5] | [11] | [14] | [6] | [17] | [18] | [19] | [8]

O=C(/C=C/c1ccc(O)cc1)CC(=O)/C=C/c1ccc(O)cc1
inactive: [1] | [2] | [3] | [9] | [4] | [10] | [5] | [13] | [6] | [15] | [17] | [7] | [19] | [8]

From PubChem BioAssay (EPA / NIEHS)
